# Among all 96,000 compounds or so, about 20,000 (21%) were called active. Only a sample is shown. A number with no mark means an inactive call.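 The calls were made as follows: active = CYP2C19 inhibition above a set limit at 5 µM in the primary screen (cut at about 50% in these data); inactive = the rest.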
# Target: Cytochrome P450 2C19 (Homo sapiens) (UniProt P33261)
# Assay: blockers of cytochrome P450 2C19 activity – biochemical, luminescence, ADME assay, primary screen (AID 778);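 also: plate controls were negative control wells for no effect and 2.5 mM tranylcypromine positive control for full effect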
# Conditions: CYP2C19 Supersomes, luciferin-H EGE luminescence, 30 min; at 5 µM; active compounds read high
# Sequence of Cytochrome P450 2C19 (Homo sapiens) (P33261 whole entry, looked up): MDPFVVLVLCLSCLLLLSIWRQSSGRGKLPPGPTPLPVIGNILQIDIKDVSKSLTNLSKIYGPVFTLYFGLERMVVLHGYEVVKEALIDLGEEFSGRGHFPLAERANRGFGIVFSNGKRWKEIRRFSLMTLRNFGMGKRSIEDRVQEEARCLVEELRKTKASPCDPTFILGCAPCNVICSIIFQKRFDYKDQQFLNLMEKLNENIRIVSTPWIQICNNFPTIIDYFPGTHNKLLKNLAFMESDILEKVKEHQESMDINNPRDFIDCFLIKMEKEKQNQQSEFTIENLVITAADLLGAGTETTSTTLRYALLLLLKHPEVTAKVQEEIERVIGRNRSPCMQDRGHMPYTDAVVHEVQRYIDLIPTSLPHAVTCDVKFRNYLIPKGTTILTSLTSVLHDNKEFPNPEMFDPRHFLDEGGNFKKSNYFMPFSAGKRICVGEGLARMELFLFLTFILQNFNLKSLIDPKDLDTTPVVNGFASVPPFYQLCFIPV
row,SMILES,inhibition
1,C=CCSc1nc(Cc2ccc(Cl)cc2)nc2ccccc12,0%
2,CC(=O)Nc1ccc(NC(=O)CSCc2cnn(-c3ccccc3)c2-n2cccc2)cc1,92.4% (active)
3,Cc1nn(-c2ccccc2)c2c1C(=O)NC(=O)C(C)(C)C2,28%
4,O=C(c1ccc2c(c1)OCO2)N1CCNc2ccccc2C1,16.6%
5,Cc1[nH]nc(-c2ccc(OCc3cnn(-c4ccccc4)c3)cc2O)c1Oc1ccc(Cl)cc1,20.9%
6,Cc1ccc(NC(=S)NC(=O)c2ccc(-c3ccccc3)cc2)c(C)c1,8.6%
7,Cc1nc2ccc(S(=O)(=O)NC(C(=O)N3CCCCCC3)C(C)C)cc2s1 (stereo not given),21.2%
8,Cc1cc(C)nc(NC(=O)C(C)N2C(=O)c3ccccc3C2=O)n1 (stereo not given),-21.4%
9,CCS(=O)(=O)Nc1cc(C(=O)OC)ccc1C(=O)OC,49.8%
10,O=C(CS(=O)(=O)c1cn(Cc2ccc(Cl)cc2)c2ccccc12)N1CCOCC1,35.4%
11,CCc1nn(-c2cc(Oc3cccc4ccccc34)nc(-c3ccccc3)n2)c(N)c1C#N,0.4%
12,COC(=O)CN1C(C)=Nc2ccc(Br)cc2C1c1ccccc1 (stereo not given),43.4%
13,C=CCSC1=C(C#N)C(c2cc(Br)c(O)c(OC)c2)CC(=O)N1 (stereo not given),67.5% (active)
14,O=C(CN1C(=O)COc2ccccc21)NCCN1CCc2ccccc2C1,53.3% (active)
15,O=C(C1=C(O)C(=O)N(Cc2ccccc2)C1c1ccco1)c1ccco1 (stereo not given),-22.3%
16,CCc1cc(=O)oc2cc(C)cc(OC(C)C(=O)O)c12 (stereo not given),-4.4%
17,CCOc1ccc(OCC)c(NC(=O)CN(C)S(=O)(=O)c2cccc3nsnc23)c1,60.4% (active)
18,CN(C(=O)c1ccccn1)c1nnc(-c2ccccn2)s1,1.1%
19,O=C(CCCC(=O)N(CC(=O)NC1CCCC1)Cc1ccccc1Cl)Nc1ccccn1,77.5% (active)
20,CCc1c(O)nc(SCC(=O)N2CCCCC2)n(-c2ccccc2C)c1=O,0.9%
21,C=CCn1c(SCc2c(C)noc2C)nc2sc3c(c2c1=O)CCC(C)C3 (stereo not given),29%
22,CCn1c2ccccc2c2cc(NC(=O)C/C(C)=N/NC(=O)c3ccccc3N)ccc21,54.7% (active)

row,SMILES,inhibition
1,Cn1c(C(=O)NCCN2CCc3ccccc3C2)cc2c(=O)[nH]c3ccccc3c21,14.8%
2,OCCN(Cc1ccccc1)Cc1ccc(Cl)cc1,100% (active)
3,CCOC(=O)CSc1nc2c(sc(=S)n2CCc2ccccc2)c(=O)n1Cc1ccco1,20.9%
4,CC(N)C12CC3CC(CC(O)(C3)C1)C2 (stereo not given),6.1%
5,CC1=C(C(=O)Nc2ccccc2)C(c2ccco2)C(C#N)=C(SCC(N)=O)N1 (stereo not given),2.2%
6,Cc1ccc(C(c2sc3nc(C)nn3c2O)N2CCN(c3ccccc3)CC2)cc1 (stereo not given),33.7%
7,COc1ccc(S(=O)(=O)N(C)CC(=O)Nc2ccc3c(c2)OCCO3)cc1OC,21.9%
8,CN(C)c1ccnc2sc3c(=O)n(Cc4ccccc4)cnc3c12,27.4%
9,O=C(COC(=O)c1ccccc1SCC(=O)NC1CCCCC1)NC1CCCCC1,12.2%
10,CC(C)(C)c1cc2cccnc2n1Cc1cccc(F)c1,14.8%
11,COC(=O)C(C(=O)Nc1cccc(C)n1)C1CCCCCC1 (stereo not given),80.7% (active)
12,CCCCN(C)C(=O)C1CCN(Cc2ccccn2)CC1,-6.2%
13,Cc1cc(C)cc(OCC(=O)Nc2nc3ccc([N+](=O)[O-])cc3s2)c1,19.6%
14,Clc1ccc(C2CC(c3cccs3)n3ncnc3N2)cc1Cl (stereo not given),81.9% (active)
15,Cc1ccc2c(C(=O)CN3CCCC3)c(C)[nH]c2c1,26.2%
16,CCOC(=O)c1nnn(-c2nonc2-n2cccc2)c1CN1CCC(C(=O)OCC)CC1,98% (active)
17,Cc1cccc(NC(=O)C2CCCN2S(=O)(=O)c2ccc(F)cc2)c1C (stereo not given),16.2%
18,COCC(=O)Nc1nnc(COc2ccccc2)s1,-3%
19,Nc1nc(SCCOc2ccccc2)n[nH]1,28.3%
20,Cc1ccc(NC(=O)CN(C)S(=O)(=O)c2cnc[nH]2)cc1C,88.7% (active)
21,CC(=O)Oc1ccc(C(C)=O)c2c1OCCO2,12.1%
22,CCc1ccccc1NC(=O)/C(=C/c1ccccc1)c1ccccc1,28.8%

row,SMILES,inhibition
1,Cc1nc2ncnn2c(C)c1CCC(=O)N1CCN(C(=O)c2ccco2)CC1,-9.1%
2,Cc1nc2ccccc2c(-c2ccccc2)c1C(=O)c1ccccc1,12%
3,Cc1nc(NC(=O)c2cccc(Cl)c2)sc1-c1csc(Nc2cccc(Cl)c2)n1,-18.9%
4,Cc1cc(C)cc(OCc2nnc(SCC(=O)Nc3ccccc3)o2)c1,2.4%
5,O=C(CSc1ncn[nH]1)Nc1ccnc2ccccc12,27.1%
6,O=C(CCCN1C(=O)c2ccccc2C1=O)Oc1ccc(Cl)cc1,14.2%
7,COc1ccccc1NC1=NC(c2ccc(Cl)cc2)N=C(N)N1 (stereo not given),92.6% (active)
8,COc1ccc(N2CCN(C(=O)CNC(=O)c3ccc(C(C)(C)C)cc3)CC2)cc1,3.3%
9,CCC(C)n1[nH]c(=O)cc1N (stereo not given),6.5%
10,COc1ccc(C(=O)Nc2ncc3c(n2)-c2ccccc2CC3)cc1,5.2%
11,COc1ccc(OCC(=O)NNC(=O)c2ccc(-c3ccccc3)cc2)cc1,-6%
12,CCN(CC)C(=O)C1CCC(C)(C(=O)O)C1(C)C (stereo not given),-4.4%
13,CCn1c(CNc2ccc(OC)cc2)nnc1SCC(=O)c1ccc(OC)cc1,33.9%
14,S=c1[nH]nc2c3c4c(sc3ncn12)CCCC4,-8.5%
15,COc1ccc(-c2[nH]nc3c2C(c2ccncc2)C(C#N)=C(N)O3)cc1 (stereo not given),-1.2%
16,CCOC(=O)c1ccc(N2C(=O)CC(Sc3nc(O)c(CC)c(=O)[nH]3)C2=O)cc1 (stereo not given),-1%
17,CCOc1ccc(N=Cc2c(O)n(-c3cccc(C)n3)c(=O)c3ccccc23)cc1,23.6%
18,CC1(C)C2CCC1(C)C(OC(=O)CCn1ccnc1)C2 (stereo not given),99.5% (active)
19,c1cc(-c2nn[nH]n2)ccc1CN1CCCCC1,-11.4%
20,CCOC(=O)CNC(=O)CSc1nnc(-c2cccc(OC)c2)n1CC,20.1%
21,CC(C)C(c1nnnn1CCc1ccccc1)N1CCN(C(=O)c2ccco2)CC1 (stereo not given),15.7%
22,CCOC(=O)c1c(-c2cccc(C)c2)csc1NC(=O)c1c(-c2ccccc2)noc1C,37.7%

row,SMILES,inhibition
1,CCn1cc(C(=O)N2CCN(C3CCCCC3)CC2)c2cc(OC)c(OC)cc2c1=O,13.8%
2,Cc1cc(C(=O)Nc2ccccc2N2CCOCC2)c2ccccc2n1,29.8%
3,CC(C)c1ccc(NC(=O)CCN2C(=O)c3ccc([N+](=O)[O-])cc3C2=O)cc1,8.5%
4,C=CCNC(=O)c1sc(SC)cc1-c1ccc(Cl)cc1,83.9% (active)
5,COc1cccc(N(CC(=O)NC2CCCC2)C(=O)Cn2nnc(-c3ccc(C)cc3)n2)c1,28.4%
6,COc1ccc(-n2ncc3c(N4CCc5ccccc54)ncnc32)cc1,-2.2%
7,O=C(c1ccccc1-c1ccccc1)N1CCOCC1,10.3%
8,CCC(C)NC(=O)CCCc1ccccc1 (stereo not given),58.1% (active)
9,O=C(Nc1nccs1)c1cc(S(=O)(=O)N2CCOCC2)c(Cl)cc1Cl,12.5%
10,Cc1ccccc1-n1nnc2c(=O)oc3ccccc3c21,66.5% (active)
11,Cc1ccc(C(=O)c2c(NC(=O)c3ccccc3)sc(C)c2C)cc1,23.7%
12,CCCCCOC(=O)c1ccc(N2C(=O)C3C4C=CC(C4)C3C2=O)cc1 (stereo not given),-13.5%
13,CCc1c(C)[nH]c(=S)c(C#N)c1C,-1.3%
14,N#CC1=C(N)N(c2ccc(F)cc2)C(=O)C1,-22.3%
15,COc1ccc(CC(NC(C)=O)C(=O)NC2CCN(C(=O)Nc3ccc(C#N)cc3)CC2)cc1OC (stereo not given),32%
16,CCOCCCNC(=O)C(NC(=O)CNC(=O)c1ccccc1)c1ccc(C)cc1 (stereo not given),-8.2%
17,Cc1ccc(S(=O)(=O)Nc2ccccc2CNc2c(C)n(C)n(-c3ccccc3)c2=O)cc1,95.6% (active)
18,COc1ccc(O)c(C=Nc2cc(C)on2)c1,1.5%
19,CCOC(=O)c1oc2ccccc2c1NC(=O)c1cccs1,5.8%
20,CCOC(=O)CCP(=O)(O)C(O)(c1ccccc1)c1ccccc1,-0.4%
21,COc1nc(NCc2ccc(Cl)cc2)nc(OC)n1,58.5% (active)
22,CN1CCN(C(=O)Cn2c(C(F)(F)F)nc3ccccc32)CC1,-11.1%

row,SMILES,inhibition
1,Cc1cc(C)cc(N(CC(=O)N2CC=C(c3ccccc3)CC2)S(=O)(=O)c2c(C)noc2C)c1,89.1% (active)
2,O=C1Nc2ccccc2C12Nc1ccccc1S2 (stereo not given),80.5% (active)
3,Cc1ccc(CNC(=O)C2CC(=O)N(C3CCCCCCC3)C2)cc1 (stereo not given),-2.5%
4,CCn1c2c(c3ccc(OC)cc31)CCCC2=O,7.5%
5,CCCSc1nc2c(c(=O)[nH]c(=O)n2C)n1CCc1ccccc1,26%
6,O=C1CC(c2cccc(F)c2)C2=C(CCCC2=O)N1 (stereo not given),8.1%
7,Cc1ccccc1/[N+]([O-])=C/c1ccncc1,42.4%
8,COc1cc(/C=C(/NC(=O)c2ccccc2)C(=O)Nc2cccc(O)c2)c([N+](=O)[O-])cc1OC,6.1%
9,CC1CC(C)CN(CC(=O)N2c3ccccc3CCc3ccccc32)C1 (stereo not given),24.7%
10,O=[N+]([O-])c1c(NCCO)cc(Sc2nc3ccccc3s2)c2nonc12,28.1%
11,COc1cc(N2CCCC2)c(OC)cc1/C=C(/C#N)c1cccc(Br)c1,38.6%
12,CCOC(=O)/C(C#N)=C/c1ccc(OCC(=O)Nc2ccccc2)c(OC)c1,4.1%
13,O=C(NCCOc1ccccc1)c1ccccc1,60.7% (active)
14,CC(CN1CCOCC1)c1ccccc1 (stereo not given),26.4%
15,CCOC(=O)C(Sc1ncc(C#N)c(N)n1)C(C)C (stereo not given),52.1% (active)
16,COc1cc2c(cc1OC)CN(C(=O)c1cc(=O)c3ccccc3o1)CC2,19.7%
17,CCC1Oc2ccc(Cl)cc2N(CC(=O)O)C1=O (stereo not given),-3.7%
18,CC1Cc2ccccc2N1C(=O)CSc1nnc(-c2ccc(S(=O)(=O)N3CCCCC3)cc2)o1 (stereo not given),12.5%
19,O=c1/c(=C/c2ccc(CNS(=O)(=O)c3ccccc3)o2)sc2n1CCN=2,52.4% (active)
20,COc1ccc(S(=O)(=O)Nc2ccc(F)cc2)c(C)c1C,94.9% (active)
21,COc1ccc(N2C(=O)C3CCCN3C2c2cccs2)cc1 (stereo not given),29.5%
22,Cc1ccc(C(=O)CSc2nnc(Cn3nnc4ccccc43)n2C)cc1,13.9%

# Reference: PubChem BioAssay AID778 (Sanford-Burnham Center for Chemical Genomics, 2007)
